# PubChem BioAssay (NCATS)
# Records with an inconclusive call do not appear. Activity calls are given as the source filed them. The call rests on the fitted dose curve; in most records, active means well fitted inhibition curve with a large enough effect; inconclusive means small, poorly fitted or top-dose-only effect; inactive means flat fitted curve, though single readings scatter.
# Assay: BET inhibitor-based combinations targeting novel dependencies in MECOM-rearranged (r) AML: AML-194 cell line (AID 2202237; further: nearly all actives have a fitted effect of over 40% in size;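 on viability (% of control): plate controls were vehicle wells for no effect and wells without cells for full effect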)
# Conditions: AML-194 (MECOM-r AML) viability, CellTiter-Glo, 48 h; series mostly up to 46 µM; viability (% of control): at the top concentration
# Summary of the method: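 Readout: CellTiter-Glo luminescence. Exposure: 48 h, 11 concentrations, 500 cells/well. Metric: AUC and within-line Z-AUC after DMSO/empty-well normalization.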
# Potency means the concentration at half of the fitted maximal effect.
SMILES,viability (% of control),Potency
CN(C)NC(=O)CCC(=O)O,105% (inactive),
COCC1(CO)C(=O)C2CCN1CC2 (stereo unspecified),,10.5 µM (active)
N[C@@H]1C[C@H]1c1ccccc1,103% (inactive),
CCCCCCC(C)(C)c1cc(O)c2c(c1)OC(C)(C)C1CC=C(CO)C[C@H]21 (stereo partly specified),,23.5 µM (active)
C/C(=C\c1csc(C)n1)[C@@H]1C[C@@H]2O[C@]2(C)CCC[C@H](C)[C@H](O)[C@@H](C)C(=O)C(C)(C)[C@@H](O)CC(=O)O1,,0.0118 µM (active)
CN(C)[C@@H]1C(=O)C(C(N)=O)=C(O)[C@@]2(O)C(=O)C3=C(O)c4c(O)cccc4[C@@](C)(O)[C@H]3[C@H](O)[C@@H]12,108% (inactive),
COc1cc([C@@H]2c3cc4c(cc3[C@@H](O)C3COC(=O)C32)OCO4)cc(OC)c1O (stereo partly specified),,0.332 µM (active)
COC(=O)[C@]12CCC(C)(C)C[C@H]1[C@H]1C(=O)C=C3[C@@]4(C)C=C(C#N)C(=O)C(C)(C)[C@@H]4CC[C@@]3(C)[C@]1(C)CC2,,2.63 µM (active)
COc1cc(C)[nH]c(=O)c1CNC(=O)c1c(C)n([C@H](C)C2CCN(CC(F)(F)F)CC2)c2ccccc12,107% (inactive),
COc1ccc(N(C(=O)Oc2c(C)cccc2C)c2ccnc(Nc3ccc(N4CCN(C)CC4)cc3)n2)c(OC)c1,96.4% (inactive),
Cc1c(N)nc([C@H](CC(N)=O)NC[C@@H](N)C(N)=O)nc1C(=O)N[C@H](C(=O)N[C@@H](C)[C@H](O)[C@@H](C)C(=O)N[C@@H](C(=O)NCCc1nc(-c2nc(C(=O)NCCC[S+](C)C)cs2)cs1)[C@@H](C)O)C(O[C@H]1O[C@H](CO)[C@H](O)[C@@H](O)[C@H]1O[C@H]1O[C@H](CO)[C@@H](O)[C@H](OC(N)=O)[C@@H]1O)c1cnc[nH]1 (stereo partly specified),94.4% [at 15.6 µM] (inactive),
